This note sets out measurements from PubChem BioAssay.

The source made the active and inactive calls.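 Rule for the calls, unless noted: active = inhibition above 20% together with a positive visual image hit; inconclusive = visual image hit but inhibition not above 20%; inactive = no visual image hit.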

The nature of test [1]: inhibitors of TNFa-induced NFkB p65 translocation, primary screen, imaging, HUVEC, MLSMR starter and 10KST1 sets (AID 438).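 For inhibition: signal is the nuclear over cytoplasmic p65 intensity ratio per well.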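 Note: compound added about 3h40 before a 20 min TNFalpha stimulation.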 The conditions noted are these: HUVEC TNFa-induced p65 nuclear translocation; cell count: measured here: nuclei count (cytotoxicity indicator), at 2.08 µM; inhibition: at 2 µM, stronger effect = higher value, 0% TNFa-plus-vehicle, 100% no-TNFa wells.
A short description of test [2]: reduction of polyQ htt aggregates in cells – imaging, exon1htt(103Q)mCFP cells, high-content imaging, primary screen (AID 483;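 active = visual image review flags a hit and inhibition of aggregation exceeds 20%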;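 note: compound exposure lasted 3 days before fixation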;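 for nuclei count: percent of the per-plate median nuclei count of sample wells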). The conditions noted are these: exon1htt(103Q)mCFP cell line, aggregate imaging, at 2 µM; inhibition of aggregation: stronger effect = higher value; nuclei count: measured here: cell count, toxicity.
Test [3] is described as follows: endothelial E-selectin expression blockers – imaging, HUVEC, immunofluorescence, MLSMR starter and 10KST1 sets, primary screen (AID 487;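 active = visually confirmed hit in the image check and inhibition above 20%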;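 for inhibition: signal is fraction of cell area covered by stained E-selectin grains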;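 for nuclei count: 100% = median nuclei count of all wells on the same plate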). The conditions noted are these: HUVEC TNFalpha-induced E-selectin immunofluorescence imaging, at 2 µM; inhibition: stronger effect = higher value; nuclei count: measured here: cell number, toxicity.
The target in test [4] is Voltage-gated potassium channel subunit beta-2 (Rattus norvegicus) (UniProt P62483). Description: inhibitors of rat Kvbeta2 reductase activity – biochemical, NADPH fluorescence, primary screen (AID 622;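 active = fluorescence slope higher than the sample average by over 3 SD, cut at about -0.22 in these data, passing the limit was not always enough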;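 note: slope of raw intensity against log time taken from 70 to 1610 s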). The conditions noted are these: recombinant KvBeta, 4-cyanobenzaldehyde reduction, at 10 µM, stronger effect = higher value.
The target is the same in test [5]. The test can be described thus: enhancers of rat Kvbeta2 NADPH turnover – biochemical, NADPH fluorescence, primary screen (AID 623;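 active = NADPH fluorescence slope more negative than the mean of all samples by about 3 SD, 99.7% confidence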;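 note: fluorescence intensity change per second fitted from 20 to 320 s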). The conditions noted are these: Recombinant KvBeta, NADPH fluorescence decrease slope, 10 min; at 10 µM; stronger effect = lower value.
Test [6] has as its target Alpha-2C adrenergic receptor (Homo sapiens) (UniProt P18825). Description: compounds altering alpha2C-coupled GIRK flux – cell-based, HEK293 alpha2C/GIRK1/2, thallium flux, primary screen (AID 624;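 active = fluorescence slope after compound addition differing from the mean of all screened samples at 99.7% confidence, in either direction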;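 note: slope of fluorescence ratio to pre-addition baseline per second over 15 to 24 s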). The conditions noted are these: thallium flux BTC fluorescence, at 10 µM, actives lie on both sides.
Test [7] in a line: blockers of RIG-like receptor reporter activation – cell-based, Sendai virus stimulus, luciferase, 10K MLSCN set, TLR/RLR signaling modifier project, primary screen (AID 602276;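 active = inhibition at or above 50% at 10 µM; inactive = inhibition below 50%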;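 note: firefly luciferase from ISG56 promoter only with Renilla not read in this screen; 0% = Sendai virus plus DMSO and 100% = medium plus DMSO without virus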). The conditions noted are these: HEK293 RL24 IRF3 luciferase reporter, at 10 µM, stronger effect = higher value. A general note: In a reporter assay the amount or activity of a reporter protein is the signal.
Test [8] can be described thus: TLR3 IRF3 reporter activation blockers – cell-based, poly I:C stimulus, luciferase, 10K MLSCN set, primary screen (AID 602277;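 active = inhibition of the reporter signal at or above 50%; inactive = inhibition below 50%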). The conditions noted are these: HEK293-TLR3 RL24 IRF3 luciferase reporter, at 10 µM, stronger effect = higher value.

Chain of Voltage-gated potassium channel subunit beta-2 (Rattus norvegicus) (P62483 whole entry, looked up): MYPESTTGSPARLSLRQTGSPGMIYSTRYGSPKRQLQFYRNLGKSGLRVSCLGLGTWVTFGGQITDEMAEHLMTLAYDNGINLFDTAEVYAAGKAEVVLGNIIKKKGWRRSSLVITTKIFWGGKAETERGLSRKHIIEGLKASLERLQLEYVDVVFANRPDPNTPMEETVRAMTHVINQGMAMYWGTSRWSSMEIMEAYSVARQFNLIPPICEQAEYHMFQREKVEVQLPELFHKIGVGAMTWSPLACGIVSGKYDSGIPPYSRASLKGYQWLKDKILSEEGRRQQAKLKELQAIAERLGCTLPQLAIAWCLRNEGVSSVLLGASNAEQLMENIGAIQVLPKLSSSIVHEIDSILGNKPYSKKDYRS
Chain of Alpha-2C adrenergic receptor (Homo sapiens) (P18825 whole entry, looked up): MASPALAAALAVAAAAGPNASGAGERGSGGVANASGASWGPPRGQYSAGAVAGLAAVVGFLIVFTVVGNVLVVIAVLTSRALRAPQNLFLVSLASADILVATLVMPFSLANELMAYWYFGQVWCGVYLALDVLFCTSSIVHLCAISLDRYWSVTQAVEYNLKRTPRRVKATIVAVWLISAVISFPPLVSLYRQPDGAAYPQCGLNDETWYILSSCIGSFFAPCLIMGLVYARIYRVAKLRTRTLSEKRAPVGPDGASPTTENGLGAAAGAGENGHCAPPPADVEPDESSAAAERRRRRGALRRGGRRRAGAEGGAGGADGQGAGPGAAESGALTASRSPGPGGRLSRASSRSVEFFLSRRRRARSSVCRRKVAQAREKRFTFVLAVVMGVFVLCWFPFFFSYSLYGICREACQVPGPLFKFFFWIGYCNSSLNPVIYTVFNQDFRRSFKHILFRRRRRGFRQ

The term inhibition denotes the change of the read-out against control, counted positive when it falls. Take `Cn1c(=O)n(Cc2ccc(F)cc2)c(=O)c2c1nc1n2CCCN1Cc1ccccc1`: the cell count in test [1] was 698. Besides, the inhibition in test [1] is 1.6% (inactive); in test [3], -41.3% (inactive); in test [7], 7.62% (inactive); in test [8], 12.8% (inactive). The inhibition of aggregation in test [2] was -3.6% (inactive). Moreover, the nuclei count turned out to be 119% in test [2] and 148% in test [3]. The fluorescence slope in test [4] is -0.448 (inactive). Also, the NADPH fluorescence slope in test [5] was -6e-05 (inactive). Besides, the slope in test [6] is 0.00383 (inactive).

In the case of `COc1ccc(CNc2nc3nc(C)c(Cl)c(C)n3n2)cc1OC`, the cell count in test [1] turned out to be 684. The inhibition in test [1] is -23.3% (inactive); in test [3], -4.1% (inactive); in test [7], 3.08% (inactive); in test [8], -10.6% (inactive). Besides, the inhibition of aggregation in test [2] was -2.8% (inactive). Further, the results for the nuclei count in test [2] and in test [3] were 110% and 105%, respectively. In test [4], the fluorescence slope is -0.331 (inactive). Moreover, the NADPH fluorescence slope in test [5] is -6e-05 (inactive). For the same compound, in test [6], the slope was 0.00515 (inactive).

Consider `CCC(C)(C(=O)NC1CCCC1)N(C(=O)c1cnccn1)c1c(C)n(C)n(-c2ccccc2)c1=O` (centres undefined), for which the cell count in test [1] amounted to 568. In addition, the inhibition in test [1] is 3.8% (inactive); in test [3] it was 15.6% (inactive); in test [7], -1.44% (inactive); in test [8], 9.08% (inactive). For the same compound, the inhibition of aggregation in test [2] is 7% (inactive). Also, the nuclei count in test [2] is 91.3%; in test [3], 89.6%. In addition, in test [4], the fluorescence slope is -0.471 (inactive). The NADPH fluorescence slope in test [5] is -0.000132 (inactive). In addition, the slope in test [6] is 0.00518 (inactive).

On to `C=CCc1cc(OC)ccc1OCC(O)CN1CCN(c2ccc(OC)cc2)CC1` (centres undefined), for which the cell count in test [1] is 402. Moreover, the inhibition was 2.5% (inactive) in test [1], -16.2% (inactive) in test [3], 12.2% (inactive) in test [7] and 22.6% (inactive) in test [8]. Also, the inhibition of aggregation in test [2] was 1.9% (inactive). Further, the nuclei count came to 105% in test [2] and 106% in test [3]. Also, the fluorescence slope in test [4] is -0.629 (inactive). The NADPH fluorescence slope in test [5] was 7.7e-07 (inactive). For the same compound, the slope in test [6] is 0.00605 (inactive).

As to `COc1ccc2nc3oc(C(=O)NC4CCN(Cc5ccccc5)CC4)cc3cc2c1`, the cell count in test [1] is 237. In addition, the inhibition is -1.3% (inactive) in test [1], -9.9% (inactive) in test [3], -32.2% (inactive) in test [7] and -53.8% (inactive) in test [8]. The inhibition of aggregation in test [2] was -19% (inactive). In addition, the nuclei count in test [2] was 107%; in test [3], 110%. Moreover, the fluorescence slope in test [4] is -0.122 (active). In addition, the NADPH fluorescence slope in test [5] was -8.2e-06 (inactive). In test [6], the slope is 0.00404 (inactive).

For `CCOCCCNC(=O)C1CC(=O)N(C2CCCC2)C1` (centres undefined), in test [1], the cell count amounted to 536. Besides, the inhibition in test [1] was -6.8% (inactive); in test [3] it was 11.6% (inactive); in test [7] it was 15.9% (inactive); in test [8] it was 18.9% (inactive). The inhibition of aggregation in test [2] was 1.5% (inactive). In addition, the values for the nuclei count in test [2] and in test [3] were 103% and 118%, respectively. Further, the fluorescence slope in test [4] is -0.495 (inactive). Besides, the NADPH fluorescence slope in test [5] is -1.6e-05 (inactive). Besides, the slope in test [6] is 0.00627 (inactive).

`CCOC(=O)c1ccc2[nH]c(C)c(CN3CCN(C)CC3)c(=O)c2c1`: the cell count in test [1] amounted to 332. In addition, the inhibition in test [1] is 6.1% (inactive); in test [3] it was 20.8% (inactive); in test [7], -4.42% (inactive); in test [8], 21.9% (inactive). For the same compound, in test [2], the inhibition of aggregation is 11.1% (inactive). For the same compound, the nuclei count in test [2] worked out at 89.7%; in test [3], 112%. Besides, the fluorescence slope in test [4] was -0.471 (inactive). Further, the NADPH fluorescence slope in test [5] is -4e-05 (inactive). The slope in test [6] is 0.00513 (inactive).

As for `COc1cc(NC(=O)c2cccs2)cc(OC)c1`, in test [1], the cell count came to 306. Besides, the inhibition was -14.2% (inactive) in test [1], -201% (inactive) in test [3], -38.7% (inactive) in test [7] and -64.2% (inactive) in test [8]. The inhibition of aggregation in test [2] is 33% (inactive). For the same compound, the nuclei count in test [2] amounted to 82.6%; in test [3], 96.7%. Moreover, the fluorescence slope in test [4] was -0.337 (inactive). The NADPH fluorescence slope in test [5] is -4.5e-05 (inactive). For the same compound, the slope in test [6] is 0.00448 (inactive).

Consider `O=C1CC(Cc2ccccc2)C(=O)N1CCCn1ccnc1` (centres undefined), for which, in test [1], the cell count was found to be 429. Besides, the inhibition in test [1] was -4.9% (inactive); in test [3], 36.4% (inactive); in test [7], 17.7% (inactive); in test [8], 25% (inactive). Also, the inhibition of aggregation in test [2] is 10.8% (inactive). In addition, the nuclei count was determined as 100% in test [2] and 102% in test [3]. Further, the fluorescence slope in test [4] was -0.346 (inactive). For the same compound, the NADPH fluorescence slope in test [5] was -6e-05 (inactive). The slope in test [6] was 0.00527 (inactive).

In the case of `COc1ccccc1-c1nc2n(n1)C(c1cccs1)C(C(=O)Nc1cccnc1)=C(C)N2` (centres undefined), in test [1], the cell count turned out to be 446. In addition, the inhibition in test [1] is 16.2% (inactive); in test [3], 7.4% (inactive); in test [7], -11.5% (inactive); in test [8], -7.18% (inactive). In addition, the inhibition of aggregation in test [2] is -15.2% (inactive). In addition, the nuclei count came out at 57.9% in test [2] and 98.9% in test [3]. Further, the fluorescence slope in test [4] was -0.587 (inactive). In test [5], the NADPH fluorescence slope is -3.8e-05 (inactive). In addition, the slope in test [6] is 0.00515 (inactive).

On to `Cc1ccc(-c2noc(CCC(=O)N3CCN(c4cccc(C(F)(F)F)c4)CC3)n2)cc1`, for which, in test [1], the cell count is 647. Further, the inhibition was 7.6% (inactive) in test [1], -36.9% (inactive) in test [3], 9.01% (inactive) in test [7] and 6.71% (inactive) in test [8]. For the same compound, the inhibition of aggregation in test [2] is -10.2% (inactive). Also, the nuclei count worked out at 95.8% in test [2] and 111% in test [3]. The fluorescence slope in test [4] is -0.391 (inactive). The NADPH fluorescence slope in test [5] is -5.4e-05 (inactive). Further, the slope in test [6] was 0.00562 (inactive).

As to `C=CCN1C(=O)C2(/C(=C(\O)c3ccc4c(c3)OCCO4)C(=O)C(=O)N2CCCOC)c2ccccc21` (centres undefined), the cell count in test [1] came out at 390. Besides, the inhibition was 8.6% (inactive) in test [1], -37.2% (inactive) in test [3], 20.5% (inactive) in test [7] and 21.2% (inactive) in test [8]. Also, the inhibition of aggregation in test [2] is 0.7% (inactive). Further, the nuclei count in test [2] is 104%; in test [3] it was 128%. In addition, the fluorescence slope in test [4] was -0.465 (inactive). Also, in test [5], the NADPH fluorescence slope is -1.1e-05 (inactive). Besides, the slope in test [6] was 0.00507 (inactive).

Turning to `CN(C)S(=O)(=O)NC(c1ccccc1)c1ccccc1`, the cell count in test [1] came to 671. Also, the inhibition in test [1] was 5.8% (inactive); in test [3], 14.6% (inactive); in test [7], 20.5% (inactive); in test [8] it was 21.8% (inactive). The inhibition of aggregation in test [2] is 3.3% (inactive). Also, the nuclei count was 102% in test [2] and 99.9% in test [3]. In test [4], the fluorescence slope was -0.413 (inactive). Also, the NADPH fluorescence slope in test [5] is -3.1e-05 (inactive). In test [6], the slope is 0.00605 (inactive).

Turning to `Cc1cccc(-n2c(O)c(C=Nc3ccccc3N)c(=O)[nH]c2=O)c1`, the cell count in test [1] turned out to be 444. Further, the inhibition in test [1] was 6% (inactive); in test [3], -29.2% (inactive); in test [7], 13% (inactive); in test [8], 25.3% (inactive). Besides, the inhibition of aggregation in test [2] is -8.1% (inactive). For the same compound, the values for the nuclei count in test [2] and in test [3] were 101% and 120%, respectively. The fluorescence slope in test [4] was -0.414 (inactive). Besides, in test [5], the NADPH fluorescence slope is -0.000142 (inactive). Also, the slope in test [6] was 0.00576 (inactive).
